Experimental data reported in the supplement of paper PMC11732987, “Enantioselective OTUD7B fragment discovery through chemoproteomics screening and high-throughput optimisation” (Communications Chemistry, 2025).

Columns and labels:
Assay in all cases: log2 ratio of Biotin-Ahx-Ub-VS probe labelling (fragment/DMSO); higher = less target engagement (more negative = stronger competition), active = hit call of the paper (q ≤ 0.05, log2 ratio ≤ -1)
Conditions in all cases: compound concentration: 200 uM; treatment time: 3 h
[1] = molecular target: T1, USP19 (UniProt O94966)
T1 sequence (whole entry): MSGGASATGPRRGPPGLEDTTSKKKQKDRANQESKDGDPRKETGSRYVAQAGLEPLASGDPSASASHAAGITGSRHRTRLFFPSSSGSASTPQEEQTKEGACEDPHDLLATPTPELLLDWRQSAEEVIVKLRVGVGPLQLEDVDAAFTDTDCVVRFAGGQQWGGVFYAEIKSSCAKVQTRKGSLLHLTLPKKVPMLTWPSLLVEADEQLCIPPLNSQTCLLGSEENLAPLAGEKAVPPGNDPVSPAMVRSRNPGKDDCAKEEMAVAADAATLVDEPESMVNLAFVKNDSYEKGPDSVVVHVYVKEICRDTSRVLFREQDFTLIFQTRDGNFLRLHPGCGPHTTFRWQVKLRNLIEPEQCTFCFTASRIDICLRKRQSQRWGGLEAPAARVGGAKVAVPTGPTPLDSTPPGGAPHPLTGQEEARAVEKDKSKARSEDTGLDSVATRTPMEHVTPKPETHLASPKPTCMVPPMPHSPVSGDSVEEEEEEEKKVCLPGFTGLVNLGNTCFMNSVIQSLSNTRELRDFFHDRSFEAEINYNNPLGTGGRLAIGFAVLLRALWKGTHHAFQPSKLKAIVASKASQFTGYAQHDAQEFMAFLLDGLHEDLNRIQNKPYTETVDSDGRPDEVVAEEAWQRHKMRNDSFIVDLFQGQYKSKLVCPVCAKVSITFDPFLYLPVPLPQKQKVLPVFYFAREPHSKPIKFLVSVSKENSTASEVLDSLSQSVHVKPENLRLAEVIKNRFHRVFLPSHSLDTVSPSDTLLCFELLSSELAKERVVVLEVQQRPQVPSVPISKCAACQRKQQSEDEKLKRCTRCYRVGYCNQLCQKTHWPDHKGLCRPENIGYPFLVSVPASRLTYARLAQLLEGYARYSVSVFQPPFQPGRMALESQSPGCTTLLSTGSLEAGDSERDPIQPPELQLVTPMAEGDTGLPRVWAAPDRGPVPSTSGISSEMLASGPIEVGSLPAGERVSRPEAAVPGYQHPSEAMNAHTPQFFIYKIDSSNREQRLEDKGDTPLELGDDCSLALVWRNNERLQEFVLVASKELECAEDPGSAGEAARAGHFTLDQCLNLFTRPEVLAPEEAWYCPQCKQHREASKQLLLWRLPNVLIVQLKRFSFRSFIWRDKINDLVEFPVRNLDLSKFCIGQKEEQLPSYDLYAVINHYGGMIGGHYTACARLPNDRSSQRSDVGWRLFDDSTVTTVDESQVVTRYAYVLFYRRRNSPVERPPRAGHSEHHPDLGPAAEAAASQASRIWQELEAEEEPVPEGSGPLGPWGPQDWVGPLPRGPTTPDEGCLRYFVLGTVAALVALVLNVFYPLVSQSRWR
Method in brief: (§1)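 HEK293T lysate, 495 µg per sample in Tris/CHAPS/IGEPAL buffer with protease inhibitors, was treated in triplicate with fragment at 200 µM or vehicle for 3 h and then with Biotin-Ahx-Ub-VS at 0.5 µM final for 1 h. Labelled DUBs were NeutrAvidin-enriched, digested with LysC and trypsin, and run by diaPASEF LC-MS/MS. Spectronaut label-free quantities were global-median-normalised, and values are average log2 fragment/vehicle ratios by unpaired t-test on proteins with ≥2 unique peptides.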

[2] = molecular target: USP24 (UniProt Q9UPU5)
Sequence of USP24 (Q9UPU5 whole entry): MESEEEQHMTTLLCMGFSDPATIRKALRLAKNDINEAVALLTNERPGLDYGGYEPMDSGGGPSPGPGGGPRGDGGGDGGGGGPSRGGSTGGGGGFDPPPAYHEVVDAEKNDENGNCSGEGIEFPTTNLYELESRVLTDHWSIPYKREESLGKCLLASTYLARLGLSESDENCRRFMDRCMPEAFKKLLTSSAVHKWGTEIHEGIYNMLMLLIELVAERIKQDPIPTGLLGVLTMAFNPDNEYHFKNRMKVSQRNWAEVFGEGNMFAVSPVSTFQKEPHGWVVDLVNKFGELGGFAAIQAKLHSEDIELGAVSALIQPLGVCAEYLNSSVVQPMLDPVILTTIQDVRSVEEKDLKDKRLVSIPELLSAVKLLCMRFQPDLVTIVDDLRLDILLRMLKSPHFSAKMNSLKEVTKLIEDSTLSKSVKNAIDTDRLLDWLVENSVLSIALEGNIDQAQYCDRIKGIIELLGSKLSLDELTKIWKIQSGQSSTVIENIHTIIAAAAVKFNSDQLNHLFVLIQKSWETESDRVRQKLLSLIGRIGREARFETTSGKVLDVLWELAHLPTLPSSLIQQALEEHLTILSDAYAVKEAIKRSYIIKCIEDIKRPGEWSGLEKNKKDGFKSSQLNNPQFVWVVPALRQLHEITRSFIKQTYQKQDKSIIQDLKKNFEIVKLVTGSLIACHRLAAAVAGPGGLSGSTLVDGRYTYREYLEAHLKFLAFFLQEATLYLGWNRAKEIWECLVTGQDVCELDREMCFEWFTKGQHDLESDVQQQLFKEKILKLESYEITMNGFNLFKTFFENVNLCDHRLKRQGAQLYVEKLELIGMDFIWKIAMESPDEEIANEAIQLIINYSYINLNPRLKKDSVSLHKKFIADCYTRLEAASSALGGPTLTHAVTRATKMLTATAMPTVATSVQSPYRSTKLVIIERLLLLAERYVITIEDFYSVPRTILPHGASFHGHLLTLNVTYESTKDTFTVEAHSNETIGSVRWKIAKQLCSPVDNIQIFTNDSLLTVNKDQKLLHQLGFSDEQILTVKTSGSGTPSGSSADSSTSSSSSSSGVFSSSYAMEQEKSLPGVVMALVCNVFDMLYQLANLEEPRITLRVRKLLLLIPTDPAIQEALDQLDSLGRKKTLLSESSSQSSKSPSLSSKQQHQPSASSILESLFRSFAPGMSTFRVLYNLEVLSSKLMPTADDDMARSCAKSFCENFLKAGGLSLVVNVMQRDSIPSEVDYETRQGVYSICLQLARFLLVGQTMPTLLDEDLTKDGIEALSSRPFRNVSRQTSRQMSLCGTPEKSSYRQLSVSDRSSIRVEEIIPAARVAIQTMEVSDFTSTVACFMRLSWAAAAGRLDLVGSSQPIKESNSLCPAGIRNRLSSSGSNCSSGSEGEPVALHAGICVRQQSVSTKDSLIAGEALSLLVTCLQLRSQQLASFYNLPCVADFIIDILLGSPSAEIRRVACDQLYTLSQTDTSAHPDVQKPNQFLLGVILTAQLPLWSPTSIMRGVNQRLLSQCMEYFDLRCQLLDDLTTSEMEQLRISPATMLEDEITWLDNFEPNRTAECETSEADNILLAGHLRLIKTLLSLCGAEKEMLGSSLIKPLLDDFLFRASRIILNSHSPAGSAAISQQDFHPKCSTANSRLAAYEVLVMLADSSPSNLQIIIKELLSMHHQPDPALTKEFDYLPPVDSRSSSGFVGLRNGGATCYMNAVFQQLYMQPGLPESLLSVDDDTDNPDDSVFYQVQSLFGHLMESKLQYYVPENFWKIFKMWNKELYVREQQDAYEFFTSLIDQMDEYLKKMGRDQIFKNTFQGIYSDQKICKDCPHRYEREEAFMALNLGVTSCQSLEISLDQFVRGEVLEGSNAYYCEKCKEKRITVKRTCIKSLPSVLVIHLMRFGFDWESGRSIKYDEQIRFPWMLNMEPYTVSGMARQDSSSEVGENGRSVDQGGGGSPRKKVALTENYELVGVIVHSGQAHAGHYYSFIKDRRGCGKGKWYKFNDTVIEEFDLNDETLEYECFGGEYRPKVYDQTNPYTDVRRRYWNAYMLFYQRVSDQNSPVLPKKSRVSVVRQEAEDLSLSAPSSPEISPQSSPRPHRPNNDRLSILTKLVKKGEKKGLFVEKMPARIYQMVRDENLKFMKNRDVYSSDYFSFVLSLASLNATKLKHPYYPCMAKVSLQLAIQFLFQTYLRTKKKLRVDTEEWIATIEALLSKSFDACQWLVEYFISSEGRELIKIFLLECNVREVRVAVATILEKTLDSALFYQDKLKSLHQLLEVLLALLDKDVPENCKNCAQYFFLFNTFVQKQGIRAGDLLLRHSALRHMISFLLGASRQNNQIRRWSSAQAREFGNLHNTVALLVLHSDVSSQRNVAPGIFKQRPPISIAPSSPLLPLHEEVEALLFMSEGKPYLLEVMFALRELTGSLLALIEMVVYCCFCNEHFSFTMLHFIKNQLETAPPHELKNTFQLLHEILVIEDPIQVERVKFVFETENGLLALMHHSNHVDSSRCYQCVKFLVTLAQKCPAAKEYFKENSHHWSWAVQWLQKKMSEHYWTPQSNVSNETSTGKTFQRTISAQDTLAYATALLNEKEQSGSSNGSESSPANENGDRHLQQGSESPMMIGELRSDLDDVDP
Method in brief: as §1

[3] = molecular target: T2, USP25 (UniProt Q9UHP3)
T2 sequence (whole entry): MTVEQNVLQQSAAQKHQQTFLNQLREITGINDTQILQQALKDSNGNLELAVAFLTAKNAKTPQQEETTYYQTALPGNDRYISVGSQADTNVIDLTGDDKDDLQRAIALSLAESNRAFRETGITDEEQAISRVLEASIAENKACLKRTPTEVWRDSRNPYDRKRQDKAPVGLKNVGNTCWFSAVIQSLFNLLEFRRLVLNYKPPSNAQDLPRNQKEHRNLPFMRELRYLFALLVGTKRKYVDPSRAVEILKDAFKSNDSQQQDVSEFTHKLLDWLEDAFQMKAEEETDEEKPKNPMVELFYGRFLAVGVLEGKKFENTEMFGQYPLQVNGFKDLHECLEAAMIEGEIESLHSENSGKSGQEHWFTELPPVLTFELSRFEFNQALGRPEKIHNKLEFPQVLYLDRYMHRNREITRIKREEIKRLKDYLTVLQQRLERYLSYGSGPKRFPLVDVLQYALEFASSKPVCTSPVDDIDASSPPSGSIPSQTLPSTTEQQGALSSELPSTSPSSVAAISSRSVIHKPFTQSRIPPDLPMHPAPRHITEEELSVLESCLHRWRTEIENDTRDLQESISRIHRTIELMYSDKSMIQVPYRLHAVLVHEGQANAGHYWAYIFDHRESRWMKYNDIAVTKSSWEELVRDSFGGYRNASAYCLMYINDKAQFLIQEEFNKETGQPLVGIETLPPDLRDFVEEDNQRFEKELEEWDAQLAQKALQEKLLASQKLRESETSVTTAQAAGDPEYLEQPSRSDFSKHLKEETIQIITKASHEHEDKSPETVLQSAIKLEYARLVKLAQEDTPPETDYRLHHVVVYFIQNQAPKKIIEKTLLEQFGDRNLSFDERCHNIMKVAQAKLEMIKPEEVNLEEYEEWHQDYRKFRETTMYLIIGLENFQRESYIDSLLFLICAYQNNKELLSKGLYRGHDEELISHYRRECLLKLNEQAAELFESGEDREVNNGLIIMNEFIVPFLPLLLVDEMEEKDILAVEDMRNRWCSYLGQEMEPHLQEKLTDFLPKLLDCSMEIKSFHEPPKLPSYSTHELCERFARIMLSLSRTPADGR
Method in brief: as §1

[4] = molecular target: T3, USP28 (UniProt Q96RU2)
T3 sequence (whole entry): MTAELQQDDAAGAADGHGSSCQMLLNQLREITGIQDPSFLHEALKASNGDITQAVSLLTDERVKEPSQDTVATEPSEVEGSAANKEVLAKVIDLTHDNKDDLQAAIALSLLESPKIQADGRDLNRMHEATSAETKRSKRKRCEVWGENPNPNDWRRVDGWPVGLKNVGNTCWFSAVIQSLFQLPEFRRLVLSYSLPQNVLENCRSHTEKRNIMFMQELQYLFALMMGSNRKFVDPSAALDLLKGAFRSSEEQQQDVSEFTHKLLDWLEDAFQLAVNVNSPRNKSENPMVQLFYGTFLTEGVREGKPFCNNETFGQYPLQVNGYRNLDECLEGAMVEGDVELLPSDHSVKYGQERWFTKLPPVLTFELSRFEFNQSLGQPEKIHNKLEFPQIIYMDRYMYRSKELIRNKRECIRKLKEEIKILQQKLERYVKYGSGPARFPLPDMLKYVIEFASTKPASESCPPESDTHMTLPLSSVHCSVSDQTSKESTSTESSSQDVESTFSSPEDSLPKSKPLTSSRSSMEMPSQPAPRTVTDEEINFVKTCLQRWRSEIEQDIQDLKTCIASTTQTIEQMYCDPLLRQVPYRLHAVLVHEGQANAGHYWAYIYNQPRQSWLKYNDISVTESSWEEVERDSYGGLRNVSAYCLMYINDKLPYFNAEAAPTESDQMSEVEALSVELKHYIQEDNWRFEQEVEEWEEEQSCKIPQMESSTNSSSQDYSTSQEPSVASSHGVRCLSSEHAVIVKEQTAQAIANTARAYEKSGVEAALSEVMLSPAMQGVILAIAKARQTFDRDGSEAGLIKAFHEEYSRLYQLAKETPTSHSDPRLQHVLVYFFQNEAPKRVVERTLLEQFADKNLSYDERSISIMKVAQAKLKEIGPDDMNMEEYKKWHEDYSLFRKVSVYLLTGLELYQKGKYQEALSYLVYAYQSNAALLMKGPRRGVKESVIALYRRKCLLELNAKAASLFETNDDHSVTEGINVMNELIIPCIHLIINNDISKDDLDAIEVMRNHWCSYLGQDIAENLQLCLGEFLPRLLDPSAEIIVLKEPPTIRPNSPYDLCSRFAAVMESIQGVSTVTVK
Method in brief: as §1

Measured: log2 ratio of Biotin-Ahx-Ub-VS probe labelling

O=C(CCl)N1CCCN(C(=O)c2ccc(Cl)cc2)CC1
inactive: [1] -0.449 | [2] -0.433 | [3] -0.628 | [4] -0.618
